Test results published in the supplement of paper PMC10127200.
Counter-ions that a name gives are not always drawn.

Tests used:
Experiment in all cases: Euclidean distance of Cell Painting phenotypic profile (signed KS, 77 features) to DMSO centroid (dimensionless distance); 5 or 10 uM (library dependent); higher = stronger phenotypic change vs DMSO (phenoactivity)
Details in all cases: 48 h
786-O = system: 786-O
How it was run: (§1)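 Stained cells were imaged confocally at 20X with 9 fields per well, after 48 h of exposure to library compounds at 10 or 5 uM (set by library; 0.1% DMSO final). The cells were five cancer lines and a healthy fibroblast line. From the images, Harmony extracted 77 features, each expressed as a signed Kolmogorov-Smirnov statistic relative to same-plate vehicle wells. Phenoactivity is measured as Euclidean distance to the median vehicle profile, using plate-position-corrected, correlation-weighted profiles averaged across replicates at the top dose.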

A549 = system: A549
How it was run: as §1

DU145 = system: DU145
How it was run: as §1

FB = system: FB
How it was run: as §1

HEPG2 = system: HEPG2
How it was run: as §1

OVCAR4 = system: OVCAR4
How it was run: as §1

| SMILES | Euclidean distance (786-O) | Euclidean distance (A549) | Euclidean distance (DU145) | Euclidean distance (FB) | Euclidean distance (HEPG2) | Euclidean distance (OVCAR4) |
| --- | --- | --- | --- | --- | --- | --- |
| C=CC(=O)N1C[C@H](Nc2ncnc3[nH]ccc23)CC[C@@H]1C | 1.27 | 0.386 | 1.09 | 0.936 | 0.582 | 0.786 |
| CCCNC(C)C(=O)Nc1ccccc1C (configuration not stated) [Prilocaine hydrochloride] | 0.697 | 0.662 | 0.635 | 0.843 | 0.473 | 0.791 |
| C=CCNC1=C2C[C@@H](C)C[C@H](OC)[C@H](O)[C@@H](C)/C=C(\C)[C@H](OC(N)=O)[C@@H](OC)/C=C\C=C(/C)C(=O)NC(=CC1=O)C2=O | 2.85 | 2.95 | 4.51 | 3.47 | 3.86 | 2.72 |
| Nc1n[n+]([O-])c2ccccc2[n+]1[O-] [Tirapazamine] | 2.03 | 1.01 | 0.984 | 2.3 | 2.21 | 1.52 |
| COCCCC/C(=N\OCCN)c1ccc(C(F)(F)F)cc1 [Fluvoxamine maleate] | 1.27 | 0.895 | 0.762 | 1.25 | 1.1 | 1.58 |
| CC(C)(Oc1ccc(C(=O)c2ccc(Cl)cc2)cc1)C(=O)O [Fenofibric acid] | 0.559 | 1.24 | 0.978 | 1.59 | 0.698 | 0.976 |
| CN/C(=N\CCSCc1nc[nH]c1C)NC#N [Cimetidine] | 0.94 | 0.861 | 0.762 | 0.864 | 0.95 | 1.25 |
| CCOC(=O)[C@H](CCc1ccccc1)N[C@H]1CS[C@H](c2cccs2)CN(CC(=O)O)C1=O [Temocapril HCl] | 0.717 | 0.454 | 0.716 | 0.895 | 0.434 | 0.878 |
| CC[C@H](C)C(=O)O[C@H]1C[C@@H](C)C=C2C=C[C@H](C)[C@H](CC[C@@H]3C[C@@H](O)CC(=O)O3)[C@H]21 [Lovastatin] | 1.17 | 1.61 | 0.903 | 2 | 2.11 | 0.909 |
| CCN(CC)CCNC(=O)c1ccc(N)cc1 [Procainamide HCl] | 0.693 | 1.02 | 0.74 | 0.787 | 0.326 | 1.07 |
| CN(C)CCCN1c2ccccc2CCc2ccccc21 [Imipramine HCl] | 1.05 | 0.896 | 1.15 | 1.55 | 1.13 | 1.33 |
| CN(Cc1cnc2nc(N)nc(N)c2n1)c1ccc(C(=O)N[C@@H](CCC(=O)O)C(=O)O)cc1 [Methotrexate disodium] | 2.05 | 3.23 | 0.912 | 0.603 | 1.47 | 2.39 |
| N[C@@H](C(=O)N[C@@H]1C(=O)N2C(C(=O)O)=C(Cl)CS[C@H]12)c1ccccc1 [Cefaclor] | 1.19 | 0.817 | 0.688 | 0.8 | 0.709 | 1.53 |
| COc1cc2c(N3CCN(C(=O)Nc4ccc(OC(C)C)cc4)CC3)ncnc2cc1OCCCN1CCCCC1 [Tandutinib (MLN518)] | 0.691 | 1.73 | 1.35 | 2.68 | 1.52 | 1.12 |
| C[C@H](Oc1cc(-c2cnn(C3CCNCC3)c2)cnc1N)c1c(Cl)ccc(F)c1Cl [(S)-crizotinib] | 3.79 | 3.26 | 2.55 | 4.85 | 3.67 | 2.78 |
| COC(=O)/C=C/C(=O)OCCN1C(=O)CCC1=O [Diroximel Fumarete] | 0.82 | 0.396 | 1.17 | 1.24 | 0.611 | 0.814 |
| CN(C)CCN(Cc1ccccc1)c1ccccn1 [Tripelennamine HCl] | 1.42 | 0.863 | 0.966 | 1.05 | 0.581 | 1.72 |
| CCOC(=O)N1c2ccc(C(F)(F)F)cc2[C@@H](N(Cc2cc(C(F)(F)F)cc(C(F)(F)F)c2)C(=O)OC)C[C@H]1CC [Torcetrapib] | 1.3 | 0.836 | 1.01 | 0.99 | 0.467 | 1.29 |
| CCC(=O)NC[C@@H]1C[C@H]1c1cccc2c1CCO2 [Tasimelteon] | 1.21 | 1.04 | 0.924 | 1.26 | 0.397 | 1.28 |
| CC1=NN(c2ccccc2)C(=O)C1 [Edaravone] | 1.25 | 1.04 | 0.819 | 0.807 | 1.31 | 1.02 |
| c1cn2cc(-c3ccc4cn[nH]c4c3)nc(Nc3ccc(N4CCOCC4)cc3)c2n1 [Entospletinib (GS-9973)] | 2.51 | 2.15 | 2.1 | 0.923 | 0.994 | 1.42 |
| O=C(Nc1cccc2cccnc12)c1ccc(N2C(=O)[C@@H]3[C@H](C2=O)[C@@H]2C=C[C@H]3C2)cc1 [IWR-1-endo] | 1 | 1.06 | 1.39 | 1.64 | 1.53 | 1.54 |
